About 83,000 compounds went through this panel and 20% of them were active in at least one assay; those are over-represented in the sample as a whole.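 For each line, cells grew in 96-well plates with the test compound present at a single concentration for 48 hours.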 Active and inactive are the calls of the source. The calls were made as follows: active = growth percent below 10; inactive = the rest.
How the values were obtained:
Test in all cases: NCI-60 one-dose screen, 48 h (100 = growth as untreated, 0 = no growth, -100 = all killed)
[1] = tested on: SR leukemia; conditions: 10 µM unless noted
[2] = tested on: RPMI-8226 leukemia; conditions: 10 µM unless noted
[3] = tested on: OVCAR-8 ovarian; conditions: 10 µM unless noted
[4] = tested on: OVCAR-4 ovarian; conditions: 10 µM unless noted
[5] = tested on: SK-OV-3 ovarian; conditions: 10 µM unless noted
[6] = tested on: HS 578T breast; conditions: 10 µM
[7] = tested on: NCI/ADR-RES ovarian; conditions: 10 µM unless noted
[8] = tested on: T-47D breast; conditions: 10 µM unless noted
[9] = tested on: BT-549 breast; conditions: 10 µM unless noted
[10] = tested on: MDA-MB-435 melanoma; conditions: 10 µM unless noted
[11] = tested on: SW-620 colon; conditions: 10 µM unless noted
[12] = tested on: MCF7 breast; conditions: 10 µM unless noted
[13] = tested on: HCT-116 colon; conditions: 10 µM unless noted
[14] = tested on: HCC-2998 colon; conditions: 10 µM unless noted
[15] = tested on: KM12 colon; conditions: 10 µM unless noted
[16] = tested on: OVCAR-5 ovarian; conditions: 10 µM unless noted
[17] = tested on: IGROV1 ovarian; conditions: 10 µM unless noted
[18] = tested on: OVCAR-3 ovarian; conditions: 10 µM unless noted

Measured: growth

CC1=NN(c2cccc(S(N)(=O)=O)c2)C(=O)C1
inactive: [1] 107% | [2] 271% | [3] 107% | [4] 99.4% | [5] 91.3% | [6] 86.6% | [7] 95.2% | [8] 84.2% | [9] 109% | [10] 94.6% | [11] 94.8% | [12] 90.4% | [13] 104% | [14] 96.1% | [15] 107%

Cc1cc(O)c(C2=NN(c3ccc(S(N)(=O)=O)cc3)C(c3ccc(Cl)cc3)C2)c(C)c1Cl (stereo unspecified)
inactive: [16] 95.2% | [4] 58.9% | [5] 81.6% | [17] 20.6% | [18] 68.1% | [6] 71.2% | [7] 80.3% | [8] 46.9% | [9] 112% | [10] 38.6% | [11] 48.5% | [12] 13% | [13] 55.1% | [14] 66.5% | [15] 29.1%
active: [2] -37.6% | [3] 5.73%

CCN(CC)c1ccc(C(=N)c2ccc(N(C)C)cc2)cc1
inactive: [3] 11.9% | [16] 16.8% | [4] 21.4% | [5] 14.4% | [9] 28.9% | [14] 15.4%
active: [2] 6.17% | [17] 4.79% | [18] -12.6% | [6] -31% | [7] -31.1% | [8] -13.6% | [10] 2% | [11] -18.6% | [12] 2.36% | [13] 1.67% | [15] -8.02%

NC(=S)N/N=C(/c1cccs1)C1CC1
inactive: [1] 120% | [2] 63.2% | [3] 67.7% | [4] 82.8% | [5] 103% | [17] 53.5% | [8] 20.6% | [9] 97.8% | [10] 87.4% | [11] 71.6% | [12] 22.5% | [14] 96.9% | [15] 105%
active: [13] 7.8%

O=C(Nc1cnc(C(F)(F)F)cn1)c1cc(Cl)ccc1O
active: [2] -21.7% | [3] 4.89% | [5] -5.59% | [6] 8.53% | [7] 8.26% | [8] -13.2% | [9] -21.3% | [10] 5.89% | [12] 6.48% | [13] 1.13% | [15] 3.91%
inactive: [16] 28.3% | [4] 14% | [17] 23.8% | [18] 15.6% | [11] 10.9% | [14] 14.6%

Clc1ccc2c(c1)-c1ccccc1C1=NCCN12
active: [1] 8.25%
inactive: [2] 33% | [16] 41.2% | [4] 44.4% | [5] 36.9% | [17] 24.3% | [18] 41.1% | [6] 58.4% | [7] 26.3% | [8] 29.6% | [9] 71.5% | [10] 29.4% | [11] 22.5% | [12] 10.6% | [13] 21% | [14] 40.7% | [15] 33.3%

Clc1ccccc1Nc1nnc(-c2ccncc2)s1
inactive: [2] 89.2% | [3] 100% | [16] 107% | [4] 94.5% | [5] 105% | [17] 101% | [18] 110% | [6] 94.9% | [7] 102% | [8] 89.5% | [9] 90.4% | [10] 93.6% | [11] 91.6% | [12] 96% | [13] 102% | [14] 106% | [15] 107%

Cc1nc2ccc(Nc3nc(Cl)nc(N4CCOCC4)n3)cc2n1Cc1ccccc1
inactive: [1] 18.5% | [2] 74.4% | [3] 44% | [4] 126% | [5] 93.7% | [18] 98.4% | [6] 81.4% | [8] 40.6% | [9] 83.7% | [10] 110% | [11] 70.4% | [12] 64.7% | [13] 81.2% | [15] 95.8%
active: [17] -1.16% | [14] 0.667%

C=CCn1c(SCC(=O)Nc2ccc(C(=O)/C=C/c3ccccc3)cc2)nnc1-c1ccc(OC)c(OC)c1
inactive: [3] 78.5% | [16] 108% | [4] 72.5% | [5] 93.4% | [17] 81.6% | [18] 78.1% | [6] 96.4% | [7] 80.1% | [8] 50.6% | [9] 59.5% | [10] 69.3% | [11] 100% | [12] 16.5% | [14] 85.3% | [15] 57.3%
active: [2] 2.52% | [13] -91.7%

CC(=O)N(C)c1ccc(Nc2cc(C)[nH]c3ccc4ncnc4c23)cc1
inactive: [1] 11.1% | [2] 56.2% | [16] 63.5% | [4] 77.9% | [5] 74.3% | [18] 76.3% | [6] 75.1% | [7] 101% | [8] 47.5% | [9] 61.6% | [10] 81.3% | [11] 45.5% | [12] 28.3% | [13] 19.2% | [14] 26.9% | [15] 67.6%

CC1(C)C2CCC(O)(C(=O)O)C1C2 (stereo unspecified)
inactive: [2] 114% | [3] 112% | [16] 112% | [4] 99.2% | [5] 103% | [17] 95.8% | [18] 118% | [6] 115% | [7] 116% | [8] 96.1% | [9] 104% | [10] 99.1% | [11] 115% | [12] 95.7% | [13] 117% | [14] 118% | [15] 118%

COc1ccc(C(=O)c2cc(C)c(OC)c(C)c2)cc1OC(=O)CCl
active: [1] 2.99% | [3] 6.89% | [18] -15.5% | [7] 7.11% | [10] -23.5% | [13] 6.62%
inactive: [2] 11.2% | [6] 44.4% | [8] 62.7% | [9] 15.2% | [11] 26.5% | [12] 19.2% | [14] 27% | [15] 12.2%

CC(CN1CCN(CCOCCO)CC1)CN1c2ccccc2Sc2ccc(Cl)cc21 (stereo unspecified)
inactive: [2] 60% | [3] 97.2% | [16] 71.7% | [4] 75.7% | [5] 90.4% | [17] 60.1% | [18] 67% | [6] 60.6% | [7] 68.7% | [8] 62.7% | [9] 79.1% | [10] 22.4% | [11] 63.6% | [12] 55.6% | [13] 37.5% | [14] 39.5% | [15] 28%

CCOC(=O)C(Nc1ccccc1)C(=O)OCC
inactive: [1] 106% | [2] 106% | [3] 105% | [4] 93% | [17] 92.3% | [18] 129% | [6] 117% | [8] 102% | [9] 95.1% | [10] 110% | [11] 111% | [12] 95.8% | [13] 101% | [14] 103% | [15] 115%

COc1cc2c(cc1I)-c1c(cc(OC)c(OC)c1OC)CC[C@@H]2NC(C)=O
inactive: [2] 35.5% | [3] 24.6% | [16] 36% | [4] 40.8% | [5] 10.3% | [18] 17.3% | [8] 55.3% | [9] 47.7% | [11] 10.3% | [12] 11.3%
active: [17] 9.96% | [6] -21.4% | [7] -19.2% | [10] -8.3% | [13] 6.59% | [14] 0.415% | [15] 7.62%

Cc1cc(NC(=O)C2c3ccccc3C(=O)N(CC(C)C)C2c2cccs2)no1 (stereo unspecified)
active: [1] 7.23% | [2] 3.73% | [3] 3.68% | [4] -8.84% | [18] -53.6% | [9] -4.46% | [10] -43.8% | [11] -57% | [13] 0.136% | [14] -45.5%
inactive: [5] 94.7% | [17] 16.2% | [6] 67.7% | [8] 23.9% | [12] 10.4% | [15] 86.8%

Cc1cc(NC(=O)c2ccc(N)cc2)ccc1N=Nc1ccc2cc(S(=O)(=O)O)cc(S(=O)(=O)O)c2c1
inactive: [1] 107% | [2] 94% | [3] 107% | [5] 103% | [17] 102% | [6] 110% | [7] 108% | [8] 105% | [9] 108% | [10] 101% | [11] 96.7% | [12] 109% | [13] 111% | [14] 105% | [15] 105%

O=C1/C(=C\c2cccn2C(=O)c2ccccc2)c2ccccc2N1c1c(Cl)cccc1Cl
inactive: [1] 25% | [2] 69.6% | [3] 87% | [4] 59.4% | [5] 95% | [17] 71.2% | [18] 70.4% | [6] 95.6% | [8] 65.6% | [9] 102% | [10] 33.8% | [11] 30% | [12] 29.8% | [13] 30.5% | [14] 83.8% | [15] 65.4%

[Ag].[Ag].[NH-]S(=O)(=O)c1ccc(N=Nc2cc(N=Nc3ccc(S([NH-])(=O)=O)cc3)c3c(NC(=O)C(Cl)Cl)cccc3c2OC(=O)C(Cl)Cl)cc1.[c-]1nccs1.[c-]1nccs1
active: [8] 7.8%
inactive: [1] 72.1% | [2] 83.5% | [3] 68.3% | [4] 110% | [5] 114% | [17] 76.2% | [6] 76.3% | [7] 90.4% | [9] 104% | [10] 87.2% | [11] 58.7% | [12] 50.8% | [13] 65.4% | [14] 99.1% | [15] 80.9%

Reference: PubChem BioAssay (NCI)
